According to PubChem BioAssay AID1159580 (chemical genetic matrix, 2015):
Several values for one entry are separate records, joined by “and”; a condition that tells them apart may be missing. Identical values can stand only once. Out of some 5,500 compounds screened, about 2,000 (36%) were called active. Another 18% or so got no clear call; they are omitted. Rule as the data show it: active = normalized growth mostly below about 0.91 (no sharp cut-off); inconclusive = no clear call, values can overlap the other calls; inactive = mostly above about 0.92. This is one part of the list.

Assay: chemical genetic growth profiling, strain panel (AID 1159580);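 also: tested at 20 µM; growth read once vehicle control cultures reached saturation at 30 °C; 1 = growth at the plate median or of vehicle wells; lower values mean less growth of the strain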
Conditions: S. cerevisiae deletion strains, growth OD

Measured: normalized growth

Cc1cc(O)c(C=O)c2c1C(=O)Oc1c(COC(=O)/C=C/C(=O)O)c(O)c(C(=O)O)c(C)c1O2
inactive: locus YAL021C, strain ccr4, active compounds read low 0.915 | locus YAL030W, strain snc1, active compounds read low 0.96 | locus YBL061C, strain skt5, active compounds read low 0.96 | locus YBR009C, strain hhf1, active compounds read low 0.937 | locus YBR021W, strain FUR4, active compounds read low 1.06 | locus YBR023C, strain chs3, active compounds read low 0.967 | locus YBR171W, strain sec66, active compounds read low 0.983 | locus YBR229C, strain ROT2, active compounds read low 0.988 | locus YBR279W, strain paf1, active compounds read low 0.933 | locus YCL011C, strain gbp2, active compounds read low 0.974 | locus YCL016C, strain dcc1, active compounds read low 0.992 | locus YCL029C, strain bik1, active compounds read low 0.98 | locus YCL069W, strain vba3, active compounds read low 0.973 | locus YCR088W, strain abp1, active compounds read low 1.02 | locus YDL005C, strain med2, active compounds read low 1.02 | locus YDL035C, strain GPR1, active compounds read low 0.929 | locus YDL040C, strain nat1, active compounds read low 1 | locus YDL074C, strain BRE1, active compounds read low 0.936 | locus YDL101C, strain DUN1, active compounds read low 0.959 | locus YDL185W, strain tfp1, active compounds read low 0.919 | locus YDL192W, strain arf1, active compounds read low 0.95 | locus YDR001C, strain nth1, active compounds read low 0.998 | locus YDR101C, strain arx1, active compounds read low 0.977 | locus YDR137W, strain rgp1, active compounds read low 1.04 | locus YDR150W, strain NUM1, active compounds read low 0.951 | locus YDR159W, strain sac3, active compounds read low 0.981 | locus YDR195W, strain ref2 1.1 | locus YDR297W, strain sur2, active compounds read low 0.957 | locus YDR318W, strain mcm21, active compounds read low 0.991 | locus YDR335W, strain msn5, active compounds read low 0.943 | locus YDR388W, active compounds read low 0.992 | locus YDR392W, strain spt3, active compounds read low 0.813 | locus YDR502C, strain sam2, active compounds read low 0.96 | locus YEL003W, strain gim4, active compounds read low 0.977 | locus YEL037C, strain rad23, active compounds read low 0.939 | locus YEL061C, strain CIN8 (second series), active compounds read low 0.993 | locus YEL061C, strain CIN8, active compounds read low 0.97 | locus YER016W, strain bim1, active compounds read low 1.03 | locus YER110C, active compounds read low 0.981 | locus YER155C, strain BEM2 (second series), active compounds read low 1.01 | locus YER155C, strain BEM2, active compounds read low 1 | locus YER167W, strain BCK2, active compounds read low 1.01 | locus YGL078C, strain dbp3, active compounds read low 0.969 | locus YGL086W, strain mad1, active compounds read low 0.971 | locus YGL167C, strain pmr1, active compounds read low 0.993 | locus YGL227W, strain vid30, active compounds read low 1.02 | locus YGL240W, strain doc1, active compounds read low 1.06 | locus YGL248W, strain PDE1, active compounds read low 0.947 | locus YGR135W, strain pre9, active compounds read low 0.958 | locus YGR252W, strain gcn5, active compounds read low 1.12 | locus YHR013C, strain ard1, active compounds read low 0.877 | locus YHR030C, strain SLT2, active compounds read low 0.973 and 0.971 | locus YHR079C, strain IRE1 (second series), active compounds read low 0.994 | locus YHR079C, strain IRE1, active compounds read low 0.985 | locus YHR094C, strain hxt1, active compounds read low 0.994 | locus YHR129C, strain ARP1, active compounds read low 0.937 | locus YHR200W, strain rpn10, active compounds read low 0.976 | locus YIL066C, strain RNR3, active compounds read low 0.896 | locus YIL073C, strain SPO22, active compounds read low 0.898 | locus YIL125W, strain kgd1, active compounds read low 0.969 | locus YIR030C, strain dcg1, active compounds read low 0.993 | locus YJL092W, strain hpr5, active compounds read low 0.952 | locus YJL095W, strain BCK1 (second series), active compounds read low 0.961 | locus YJL095W, strain BCK1, active compounds read low 0.904 and 0.959 | locus YJL115W, strain asf1, active compounds read low 1 | locus YJL129C, strain trk1, active compounds read low 1.08 | locus YJL134W, strain LCB3, active compounds read low 0.978 | locus YJL154C, strain vps35, active compounds read low 0.992 | locus YJL164C, strain tpk1, active compounds read low 0.935 | locus YJL166W, strain qcr8, active compounds read low 0.947 | locus YJL168C, strain set2, active compounds read low 0.974 | locus YJL187C, strain SWE1 (second series), active compounds read low 0.879
active: locus YAL026C, strain drs2, active compounds read low 0.841 | locus YBR231C, strain swc5, active compounds read low 0.885 | locus YCL061C, strain MRC1, active compounds read low 0.912 | locus YDR069C, strain doa4, active compounds read low 0.883 | locus YDR162C, strain NBP2, active compounds read low 0.808 | locus YDR334W, strain swr1, active compounds read low 0.891 | locus YER015W, strain faa2, active compounds read low 0.874 | locus YER111C, strain swi4, active compounds read low 0.906 | locus YFR010W, strain ubp6, active compounds read low 0.873 | locus YGL173C, strain kem1, active compounds read low 0.856 | locus YGL253W, strain hxk2, active compounds read low 0.787 | locus YGR229C, strain SMI1, active compounds read low 0.734 | locus YHR027C, strain rpn1, active compounds read low 0.761 | locus YHR142W, strain chs7, active compounds read low 0.852
